The campaign covered roughly 300,000 compounds. About 2,700 (0.9%) were called active. The entries come from a sample that favours actives as a whole. Unmarked numbers belong to inactive results.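 Rule for the calls: active = mean inhibition of at least 30% with at least half of replicates also reaching 30%; inconclusive = no clear call, values can overlap the other calls; inactive = the rest.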

The test concerns the target Golgi-associated PDZ and coiled-coil motif-containing protein (Homo sapiens) (UniProt Q9HD26). In words: untagged CAL PDZ binding inhibitors, primary screen, biochemical, fluorescence polarization, HTS (AID 602252).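 Note: 0% = DMSO neutral control and 100% = excess unlabeled competitor peptide PRC23.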 To be noted: purified CAL PDZ, TMR-peptide fluorescence polarization, 1 h; at 24.9 µM; active compounds read high.
In the case of `O=c1[nH]c2ccc(S(=O)(=O)N3CCCC3)cc2[nH]1`, the inhibition was -3.37%. The figure for `Cc1cc(=O)oc2cc(OCC(=O)Nc3nnc(C4CC4)s3)ccc12` is 51.4% (active); for `Oc1ccc(/C=N/Nc2nc(-c3ccccc3F)nc3ccccc23)c(O)c1` it is 4.73%. With `COc1ccc(C2CC(=O)NC(=O)C2)cc1` the figure was -5.54%; with `CC(=NNC(=S)N1CCCCCC1)c1ccccn1`, -1.44%. With `O=C(CSC(=S)N1CCCCC1)c1c(F)cccc1F` the figure was 79.2% (active); with `C/C=C/c1ccc(OCC(=O)NNC(=O)CN(C)S(=O)(=O)c2ccc(C)cc2)c(OC)c1`, -0.216%. As for `COC(=O)Nc1sc2nc(C)cc(C)c2c1-n1cccc1`, the inhibition is 0.432%. With `CCOc1ccc(NC(=O)C2CC(=O)N=C(N)S2)cc1` (configuration not stated) the figure was -0.069%; with `Cc1ccc(S(=O)(=O)NC[C@H]2O[C@@H](n3cnc4c(N)ncnc43)[C@H](O)[C@@H]2O)s1`, -0.852%; with `Cc1ccc(S(=O)(=O)CCC(=O)OCC(=O)N(C)Cc2ccccc2)cc1`, -0.906%.

Take `O=C1/C(=C\c2ccc([N+](=O)[O-])cc2)CS(=O)(=O)C/C1=C/c1ccc([N+](=O)[O-])cc1`: the inhibition was -4.54%.

On to `CC(C)(C)OC(=O)N(Cc1ccccc1)Cc1ccc(OCc2cccc(NC(=O)c3ccccc3)c2)cc1`, for which the inhibition was -1.04%. With `COc1ccc(N=Cc2c(O)[nH]c3ccccc23)cc1OC` the figure was 0.564%; with `Cc1ccc(S(=O)(=O)NCCC(c2ccccc2)c2ccccc2)cc1C(=O)O`, 3.3%; with `COCc1nnc(NC(=O)CS(=O)(=O)Cc2ccccc2)s1`, -3.64%. In the case of `CCCCN(C(=O)CSCc1ccc(C)cc1)c1c(N)n(Cc2ccccc2)c(=O)[nH]c1=O`, the inhibition was -2.71%. With `Cc1onc(-c2c(F)cccc2Cl)c1C(=O)OCC(=O)N1C(C)CCCC1C` (configuration not stated) the figure was -2.47%; with `COC1=CC(=O)OC(c2ccc(OC)cc2)C1` (configuration not stated), 45% (active).

With `O=C(c1ccc(N2CCOCC2)c([N+](=O)[O-])c1)N1CCN(c2ccccc2F)CC1`, the inhibition was -2.67%. The figure for `CC(=O)c1c(C)[nH]c(C(=O)OCC(=O)NCCC(C)C)c1C` is 66.4% (active). Consider `COc1ccc(/C=C2\SC(=N)N(c3ccc(F)cc3)C2=O)cc1`, for which the inhibition is -1.62%. With `CN1C(c2ccc(F)cc2)=CS/C1=C(/C#N)c1nnc2n1-c1ccccc1SC2` the figure was 7.66%. With `c1ccc(-c2c[nH]c(-c3ccccc3)c2)cc1` the figure was -3.72%; with `CN(c1ccccc1)S(=O)(=O)c1cc(C(=O)N2CCN(c3ncccn3)CC2)ccc1Cl`, -2.36%. The figure for `O=S(=O)(c1ccc(OCC(O)CN2CCN(c3ccccc3Cl)CC2)cc1)N1CCOCC1` (configuration not stated) is -2.34%.

As to `CC1(C)CCSC(/C=C/c2ccccc2)=N1`, the inhibition was 76.1% (active). As for `Cc1cccc(NC(=O)/C(=C\c2ccco2)NC(=O)c2ccccc2)c1`, the inhibition was 79.4% (active). In the case of `Fc1ccccc1-c1cc2cc3c(cc2cn1)OCO3`, the inhibition is -3.15%. With `O=C(CSc1nc2ccccc2c(=O)n1Cc1ccc(F)cc1)NCC1CCCO1` (configuration not stated) the figure was 0.714%. With `CSc1ncnc2c1ncn2CC(=O)C1CCC2C3CCC4=CC(=O)CCC4(C)C3CCC12C` (configuration not stated) the figure was 2.07%; with `COc1cccc(-n2c(SCC(=O)NC3CCS(=O)(=O)C3)nc3ccccc3c2=O)c1` (configuration not stated), -4.98%; with `C=Cn1c(C(=O)O)ccc1-c1ccc(OC)cc1`, 37.7% (active). The figure for `O=C(COc1ccccc1F)Nc1nc(-c2ccccn2)cs1` is -7.77%; for `CC1(c2ccc3ccccc3c2)NC(=O)NC1=O` (configuration not stated) it is -8.76%. Regarding `CCOC(=O)c1c(-c2cccc(C)c2)csc1NC(=O)c1c(-c2ccccc2)noc1C`, the inhibition is -0.763%. The figure for `COc1cccc(NC(=O)c2ccccc2N(Cc2ccccc2)S(C)(=O)=O)c1` is 44.6% (active).

`COc1cc2c(cc1OC)C1C(=O)c3cc(OS(C)(=O)=O)c(OC)cc3C1N(C)C2=O` (configuration not stated): the inhibition is -1.26%.

For `O=C(c1cc(COc2cccc(C(F)(F)F)c2)on1)N1CCSCC1`, the inhibition is -4.68%. The figure for `Cc1nn(C)c(Oc2ccccc2)c1[N+](=O)[O-]` is -1.91%; for `COc1cc(OC)cc(C(=O)NCC(=O)N2CCCCCCC2)c1` it is 59.5% (active). The figure for `CN(c1ccc(C(=O)N2CCc3ccccc3C2)cc1)S(C)(=O)=O` is 3.47%; for `CCC(=O)N1CCc2cc(Br)c(S(=O)(=O)NCCN3CCCCC3CC)cc21` (configuration not stated) it is -29.4%; for `N#C/C(=C(/O)COc1cccc2ccccc12)c1nc2ccccc2[nH]1` it is -1.44%. `CCCCn1c(=S)[nH]c2cc(S(=O)(=O)N3CCCCC3)ccc21`: the inhibition was 1.64% (active).

Consider `OCCC1CN(Cc2ccc3nsnc3c2)CCN1C1CCCCC1` (configuration not stated), for which the inhibition is 77% (active).

For `CCOc1ccc(NC(=O)CN(C)C(=O)CSc2ccccc2)cc1OCC`, the inhibition was -0.51%. On to `Cc1ccc(C(=O)OC(C)CN2CCOCC2)cc1` (configuration not stated), for which the inhibition was 70.2% (active). The figure for `CC(C)OC(=O)c1c(NC(=O)c2ccco2)sc2c1CCCC2` is -1.93%. With `CN(c1ccccc1)S(=O)(=O)c1ccc(C(=O)N2CCN(c3ccccc3Cl)CC2)cc1` the figure was -2.37%; with `COc1ccc(C)cc1NC(=O)CSc1nnc(CC(=O)Nc2ccccc2F)n1C`, -5.79%. Turning to `Cc1ccc(S(=O)Cc2ccc(C(=O)N3CCN(C4CCCCC4)CC3)o2)cc1` (configuration not stated), the inhibition is -1.71%.

With `Cc1noc(NS(=O)(=O)c2ccc(NC(=O)C34CCC(CC3)C4)cc2)c1C`, the inhibition was -5.91%. The figure for `Cc1cnc(NC(=O)CSc2c(Cl)cccc2Cl)s1` is -4.72%; for `O=C(Nc1ccc(Cl)cc1)N1CCc2[nH]c3ccccc3c2C1` it is -12.5%. Turning to `Cn1c(CCN2CCCC2)nc2cc(NS(=O)(=O)c3ccccc3)ccc21`, the inhibition is -2.75%.

For the compound `Cc1nn(-c2ncccn2)c2c1C(=O)CC(C)(C)C2Br` (configuration not stated), the inhibition is 0.781%. The figure for `Cc1ccc(OCC(=O)Nc2ccc(S(=O)(=O)Nc3ccccn3)cc2)cc1` is -5.23%; for `CSc1ncccc1C(=O)N1CCCC(CCC(=O)NCc2ccccc2F)C1` (configuration not stated) it is 4.75%.

On to `CCc1nnc(NC(=O)c2cc(S(=O)(=O)N3CCCCC3)ccc2C)s1`, for which the inhibition is 77.7% (active). With `COc1ccc(CN2C(CC(=O)Nc3cccnc3)c3ccc(C(F)(F)F)cc3S2(=O)=O)cc1` (configuration not stated) the figure was -6.01%; with `CC(C)Cn1cnc2c(SCc3ccc(Cl)cc3)nc(N)nc21`, -5.42%. On to `O=Cc1ccc(Oc2cccc(C(F)(F)F)c2)nc1`, for which the inhibition was 2.04%. `Cc1ccc(OCC(=O)Nc2cccc3c2CCCC3)cc1C`: the inhibition is 1.05%. With `Nn1c(Cc2cccc3ccccc23)nnc1SCC(=O)N1CC(=O)Nc2ccccc21` the figure was 1.45%. With `COc1ccc(CCNc2nc(-c3cccc(NC(C)=O)c3)cs2)cc1OC` the figure was 57.3% (active); with `CCOc1ccc(NC(=O)c2nc(SCC)ncc2Cl)cc1`, -1.2%. With `COc1ccccc1C(CNC(=O)c1ccc(C)c(S(=O)(=O)N2CCCCC2)c1)N(C)C` (configuration not stated) the figure was -4.72%.

Consider `COc1cccc(CC(=NO)c2cccc(OC)c2)c1`, for which the inhibition was -7.29%. The figure for `Cc1cc(CNC(=O)C2CCC(=O)N(CCc3ccc(Cl)cc3)C2)no1` (configuration not stated) is 45.2% (active); for `COc1cc(OC)cc(-c2c(C#Cc3ccsc3)c3cc(-c4ccc(OC)cc4F)ccc3n2C)c1` it is 2.79%.

In the case of `O=C(Oc1ccccc1Cl)c1ccc(N2CCOCC2)c([N+](=O)[O-])c1`, the inhibition is -0.07%.

On to `COC(=O)[C@]1(Cc2ccccc2)N[C@H](CN(C)S(=O)(=O)c2ccc(OC(F)(F)F)cc2)[C@@H]2C(=O)N(C)C(=O)[C@@H]21`, for which the inhibition is -4.26%. Turning to `COc1cc(OC)c(C(=O)NCc2ccc3c(c2)OCO3)cc1OC`, the inhibition is 81% (active).

With `COc1ccccc1C(=O)Nc1ccc(C)c(S(=O)(=O)N2CCCCC2)c1`, the inhibition was -7.43%. The figure for `COCCN1C(=O)c2oc3c(C)cc(C)cc3c(=O)c2C1c1cccc(O)c1` (configuration not stated) is 47.9% (active); for `O=C(CNC(=O)c1cc(S(=O)(=O)N2CCOCC2)ccc1N1CCCC1)Nc1ccc(F)c(F)c1` it is -2.42%; for `O=C(Nc1cc(S(=O)(=O)Nc2ccc(Cl)cc2)ccc1O)c1ccc(F)cc1F` it is -2.45%.

As to `COc1ccccc1CNC(=O)c1ccc(Cl)c(S(=O)(=O)N2CCCC2)c1`, the inhibition is -2.41%. With `Fc1ccc(-c2ccc(CNCc3ccccn3)o2)cc1Cl` the figure was 52.7% (active); with `CC(=O)OCC1(O)CC23CCC4c5ccoc5CCC4(C)C2CCC1C3` (configuration not stated), -3.61%. The figure for `O=C(NCc1nnc(SCC(=O)N2CCCCCC2)o1)c1ccc(F)cc1` is -2.96%. With `Cn1cccc1C(=O)N1CCc2ccccc2C1` the figure was 91.2% (active); with `O=C(Nc1cccc(-c2nnc(-c3ccccc3)o2)c1)C1CCCO1` (configuration not stated), -1.93%; with `CCc1ccc(OC(C)C(=O)Nc2ccc(S(=O)(=O)Nc3cc(C)on3)cc2)cc1` (configuration not stated), -5.02%.

For `CCOC(=O)c1ccc(NC(=S)Nc2cc(C)cc(C)n2)cc1`, the inhibition was -17%. With `COc1ccccc1-c1nc(C#N)c(N2CCC(C(N)=O)CC2)o1` the figure was -2.05%; with `COc1cc(/C=C/C(=O)OCC(=O)c2ccccc2)cc(OC)c1OC`, -8.15%; with `COc1ccc(N=C2C=CC(=O)O2)cc1`, -18.5%. With `Cc1ccc(S(=O)(=O)N(C)c2ccc(OCC(=O)NC3=NCCS3)cc2)cc1` the figure was -1.61%. For `CCC1([N+](=O)[O-])COC(c2ccc(C(C)C)cc2)OC1` (configuration not stated), the inhibition was 2.08%. The figure for `COc1ccc(-c2ccc3c(c2)C2CC3CCN2CCC#N)cc1` (configuration not stated) is -7.19%.

Source of the values: PubChem BioAssay AID602252 (Broad Institute, 2012).
